# Values joined by “and” are separate entries in the source; they are usually repeats but may differ in a detail not shown here. Equal values may be shown once. Records with an inconclusive call do not appear. Some structures have more than one record in an assay (separate samples or runs), and their calls can disagree. Active and inactive are the calls of the source. Rule for the calls: active = hit-call score of the fitted dose curve at least 0.9, where 1 is the maximum; inconclusive = response in the unintended direction; inactive = score below 0.9.
# Experiments:
# [1] = tested on: guinea pig Leukotriene B4 Receptor (LTB4), gene 100379538; experiment: NVS_GPCR_gLTB4: NovaScreen (NVS) G Protein-Coupled Receptor Assay for guinea pig Leukotriene B4 Receptor (LTB4) (AID 2283247)
# How it was run: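 Radioligand displacement on guinea pig spleen membranes, filter-based scintillation counting 2 h after dosing. Primary duplicate single point at 25 uM; hits over threshold (e.g. 30% inhibition) run in concentration-response up to 50 uM, DMSO baseline.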
# [2] = target: guinea pig Leukotriene D4 Receptor (LTD4), CYSLTR1 (gene 100135514) (UniProt Q2NNR5); experiment: NVS_GPCR_gLTD4: NovaScreen (NVS) G Protein-Coupled Receptor Assay for guinea pig Leukotriene D4 Receptor (LTD4) (AID 2283248)
# How it was run: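 Radioligand displacement on guinea pig lung membranes, 1 h incubation, filtration and scintillation counting; DMSO as negative control. Duplicate 25 uM primary screen, then singleton concentration-response up to 50 uM.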
# [3] = target: human Serotonin, 5-Hydroxytryptamine Receptor 6 (5HT6), HTR6 (gene 3362) (UniProt P50406); experiment: NVS_GPCR_h5HT6: NovaScreen (NVS) G Protein-Coupled Receptor Assay for human Serotonin, 5-Hydroxytryptamine Receptor 6 (5HT6) (AID 2283253)
# How it was run: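 Radioligand binding to 5HT6 in HEK293-derived membranes, cell-free, 1 h after dosing; bound ligand measured by filter-based scintillation counting. Primary screen in duplicate at 25 uM; actives retested in concentration series.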
# [4] = target: human Serotonin, 5-Hydroxytryptamine Receptor 7 (5HT7), HTR7 (gene 3363) (UniProt P34969); experiment: NVS_GPCR_h5HT7: NovaScreen (NVS) G Protein-Coupled Receptor Assay for human Serotonin, 5-Hydroxytryptamine Receptor 7 (5HT7) (AID 2283255);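 note: hits reduce specific radioligand binding relative to DMSO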
# How it was run: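 Radioligand displacement on membranes from CHO cells expressing human 5HT7, 1 h incubation, filter-based scintillation counting. Primary screen used a single 25 uM concentration in duplicate; actives were followed up in concentration series.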
# [5] = target: human Adenosine A2a Receptor (AdoRA2a), ADORA2A (gene 135) (UniProt P29274); experiment: NVS_GPCR_hAdoRA2a: NovaScreen (NVS) G Protein-Coupled Receptor Assay for human Adenosine A2a Receptor (AdoRA2a) (AID 2283256)
# How it was run: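 Cell-free radioligand binding on membranes from HEK293 expressing the receptor; competitive displacement read 1.5 h after dosing by filter-based scintillation counting. Primary screen in duplicate at 25 uM; actives followed in concentration series, with DMSO as baseline.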
# [6] = target: human Adrenergic, Beta 1 Receptor (Adrb1), ADRB1 (gene 153) (UniProt P08588); experiment: NVS_GPCR_hAdrb1: NovaScreen (NVS) G Protein-Coupled Receptor Assay for human Adrenergic, Beta 1 Receptor (Adrb1) (AID 2283258)
# How it was run: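 Cell-free radioligand displacement on receptor from human neuroepithelioma cells; 2 h after dosing, filter-based scintillation counting. Primary screen in duplicate at 25 uM, actives retested in concentration series; loss of signal vs DMSO baseline.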
# [7] = target: Type-1 angiotensin II receptor (Homo sapiens) (UniProt P30556); experiment: NVS_GPCR_hAT1: NovaScreen (NVS) G Protein-Coupled Receptor Assay for human Angiotensin II receptor type 1 (AT1) (AID 2283263)
# How it was run: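 Membranes from KAN-TS cells; radioligand competitive displacement, 3 h, filtration and scintillation counting. Single-point duplicate screen at 25 uM, then concentration-response up to 50 uM for hits; loss of signal fitted versus DMSO.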
# [8] = target: human Dopamine Receptor D4.4 (DRD4.4), DRD4 (gene 1815) (UniProt P21917); experiment: NVS_GPCR_hDRD4.4: NovaScreen (NVS) G Protein-Coupled Receptor Assay for human Dopamine Receptor D4.4 (DRD4.4) (AID 2283264)
# How it was run: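 Radioligand displacement on human DRD4.4 from CHO-derived membranes, 1 hour incubation, bound counts read by filtration and scintillation. Primary screen in duplicate at 25 uM; actives followed up in concentration series.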
# [9] = target: human Endothelin Receptor Type A (ETA), EDNRA (gene 1909) (UniProt P25101); experiment: NVS_GPCR_hETA: NovaScreen (NVS) G Protein-Coupled Receptor Assay for human Endothelin Receptor Type A (ETA) (AID 2283265)
# How it was run: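 Cell-free radioligand displacement using SH-SY5Y-derived protein, 3 h incubation, filter-based scintillation counting. Primary screen in duplicate at 25 uM; actives then run in concentration-response up to 50 uM; loss of binding fitted versus DMSO.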
# [10] = target: human Dopamine Receptor D2 (DRD2), DRD2 (gene 1813) (UniProt P14416); experiment: NVS_GPCR_hDRD2s: NovaScreen (NVS) G Protein-Coupled Receptor Assay for human Dopamine Receptor D2 (DRD2) (AID 2283266)
# How it was run: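 Radioligand displacement used human DRD2 membranes extracted from CHO cells and was read by filter-based scintillation counting after 1.5 hours. Primary screening was in duplicate at 25 uM. Loss of signal versus DMSO was fitted, with concentration series in follow-up.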
# [11] = target: guinea pig Opioid, Kappa 1 Receptor (OpiateK), OPRK1 (gene 100135587) (UniProt P41144); experiment: NVS_GPCR_gOpiateK: NovaScreen (NVS) G Protein-Coupled Receptor Assay for guinea pig Opioid, Kappa 1 Receptor (OpiateK) (AID 2283252);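 note: radioligand displacement from kappa opioid receptor in guinea pig cerebellar membranes; active means reduced radioligand binding relative to DMSO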
# How it was run: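 Signal is scintillation counts of filter-trapped radioligand bound to guinea pig cerebellar membrane receptor, measured 2 hours post-dosing. Activity is loss of binding versus DMSO, first at 25 uM in duplicate, then as concentration series for actives.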
# [12] = target: rat Monoamine Oxidase, MAO-B, Peripheral (MAOBP), Maob (gene 25750) (UniProt P19643); experiment: NVS_ENZ_rMAOBP: NovaScreen (NVS) Enzymatic Assay for rat Monoamine Oxidase, MAO-B, Peripheral (MAOBP) (AID 2283242)
# [13] = tested on: guinea pig Muscarinic, Peripheral (Mperiperal) Receptor, Non-selective Binding, gene 100379235; experiment: NVS_GPCR_gMPeripheral_NonSelective: NovaScreen (NVS) G Protein-Coupled Receptor Assay for guinea pig Muscarinic, Peripheral (Mperiperal) Receptor, Non-selective Binding (AID 2283250)
# How it was run: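 Guinea pig bladder membranes, radioligand binding read 1 h after dosing by filter scintillation counting; loss of signal vs DMSO. Primary duplicate screen at 25 uM, then concentration-response up to 50 uM.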
# [14] = tested on: rat Monoamine Oxidase, MAO-A, Central (MAOAC), gene 29253; experiment: NVS_ENZ_rMAOAC: NovaScreen (NVS) Enzymatic Assay for rat Monoamine Oxidase, MAO-A, Central (MAOAC) (AID 2283243);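 note: potency refers to inhibition seen as signal drop below DMSO baseline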
# How it was run: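 Rat brain tissue extract served as the cell-free enzyme source; activity was measured by radiometric scintillation counting 1.5 hours after compound addition. Loss of signal relative to DMSO baseline indicated inhibition; primary screen at 25 uM in duplicate.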
# [15] = target: human Adrenergic, Alpha 2c Receptor (Adra2C), ADRA2C (gene 152) (UniProt P18825); experiment: NVS_GPCR_hAdra2C: NovaScreen (NVS) G Protein-Coupled Receptor Assay for human Adrenergic, Alpha 2c Receptor (Adra2C) (AID 2283259)
# How it was run: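 Radioligand binding on Sf9-expressed receptor membranes, 1 h after chemical dosing, filter-based scintillation read-out. Loss of binding fitted positively versus DMSO; primary duplicate screen at 25 uM, actives retested in concentration series.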
# [16] = target: human Adrenergic, Beta 3 Receptor (Adrb3), ADRB3 (gene 155) (UniProt P13945); experiment: NVS_GPCR_hAdrb3: NovaScreen (NVS) G Protein-Coupled Receptor Assay for human Adrenergic, Beta 3 Receptor (Adrb3) (AID 2283262)
# How it was run: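 Membranes from SK-N-MC cells pretreated with isoproterenol and 8-bromo-cAMP were used in a radioligand competitive displacement binding assay. Binding was read by filter-based scintillation counting 1 hour after dosing. Primary screening was in duplicate at 25 uM, with concentration series in follow-up.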
# [17] = target: Beta-2 adrenergic receptor (Homo sapiens) (UniProt P07550); experiment: NVS_GPCR_hAdrb2: NovaScreen (NVS) G Protein-Coupled Receptor Assay for human Adrenergic, Beta 2 Receptor (Adrb2) (AID 2283261)
# How it was run: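 Filter-based radioligand binding using receptor prepared from CHO cells, 1 h incubation, scintillation counting. Primary screen in duplicate at 25 uM, actives retested in concentration series; loss of binding relative to DMSO.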
# Sequence of human Dopamine Receptor D4.4 (DRD4.4), DRD4 (gene 1815) (P21917 whole entry, looked up): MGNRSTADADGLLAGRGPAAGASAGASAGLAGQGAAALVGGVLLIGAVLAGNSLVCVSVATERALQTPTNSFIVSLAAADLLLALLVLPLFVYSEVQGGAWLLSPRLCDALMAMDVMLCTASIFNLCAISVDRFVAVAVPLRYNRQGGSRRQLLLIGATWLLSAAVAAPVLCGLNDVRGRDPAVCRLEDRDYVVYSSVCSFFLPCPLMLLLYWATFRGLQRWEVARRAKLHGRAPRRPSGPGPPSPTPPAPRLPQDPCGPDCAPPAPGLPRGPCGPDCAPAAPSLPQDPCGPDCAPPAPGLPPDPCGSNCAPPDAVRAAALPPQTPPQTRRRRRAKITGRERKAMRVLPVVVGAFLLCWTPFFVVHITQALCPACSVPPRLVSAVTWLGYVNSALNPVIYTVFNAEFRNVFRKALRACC
# Sequence of Type-1 angiotensin II receptor (Homo sapiens) (P30556 whole entry, looked up): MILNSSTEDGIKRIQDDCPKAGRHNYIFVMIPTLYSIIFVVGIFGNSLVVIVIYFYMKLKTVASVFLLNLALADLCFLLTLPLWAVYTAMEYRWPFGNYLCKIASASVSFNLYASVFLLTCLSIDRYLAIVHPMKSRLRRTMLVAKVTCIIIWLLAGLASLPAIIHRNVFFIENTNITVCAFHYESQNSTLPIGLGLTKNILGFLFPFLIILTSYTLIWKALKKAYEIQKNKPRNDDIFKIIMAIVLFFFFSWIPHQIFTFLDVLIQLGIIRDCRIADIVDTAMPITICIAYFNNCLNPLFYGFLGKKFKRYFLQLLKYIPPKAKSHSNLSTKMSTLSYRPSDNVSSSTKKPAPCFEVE
# Sequence of human Adenosine A2a Receptor (AdoRA2a), ADORA2A (gene 135) (P29274 whole entry, looked up): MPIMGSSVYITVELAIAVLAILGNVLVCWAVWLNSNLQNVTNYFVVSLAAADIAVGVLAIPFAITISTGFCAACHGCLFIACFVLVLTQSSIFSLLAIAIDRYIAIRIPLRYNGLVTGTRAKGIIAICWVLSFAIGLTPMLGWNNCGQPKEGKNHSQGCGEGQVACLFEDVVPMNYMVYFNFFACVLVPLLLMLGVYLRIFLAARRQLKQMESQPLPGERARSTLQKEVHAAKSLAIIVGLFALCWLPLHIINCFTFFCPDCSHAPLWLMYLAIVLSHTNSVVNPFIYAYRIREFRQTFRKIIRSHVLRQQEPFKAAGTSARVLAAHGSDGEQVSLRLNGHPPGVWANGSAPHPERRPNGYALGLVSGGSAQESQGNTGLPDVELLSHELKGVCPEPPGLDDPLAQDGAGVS
# Sequence of human Serotonin, 5-Hydroxytryptamine Receptor 7 (5HT7), HTR7 (gene 3363) (P34969 whole entry, looked up): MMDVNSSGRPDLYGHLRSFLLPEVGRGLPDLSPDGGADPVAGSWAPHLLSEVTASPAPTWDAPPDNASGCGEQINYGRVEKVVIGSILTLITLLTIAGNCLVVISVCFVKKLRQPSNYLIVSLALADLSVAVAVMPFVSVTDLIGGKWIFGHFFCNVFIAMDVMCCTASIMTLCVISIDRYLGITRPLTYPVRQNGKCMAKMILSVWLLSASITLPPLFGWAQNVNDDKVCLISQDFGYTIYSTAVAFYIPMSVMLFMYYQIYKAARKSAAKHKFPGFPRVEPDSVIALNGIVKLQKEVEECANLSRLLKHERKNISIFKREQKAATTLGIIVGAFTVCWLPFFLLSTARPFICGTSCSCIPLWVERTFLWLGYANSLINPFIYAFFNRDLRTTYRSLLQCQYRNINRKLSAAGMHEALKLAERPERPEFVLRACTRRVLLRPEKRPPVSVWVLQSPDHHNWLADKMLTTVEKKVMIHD
# Sequence of human Serotonin, 5-Hydroxytryptamine Receptor 6 (5HT6), HTR6 (gene 3362) (P50406 whole entry, looked up): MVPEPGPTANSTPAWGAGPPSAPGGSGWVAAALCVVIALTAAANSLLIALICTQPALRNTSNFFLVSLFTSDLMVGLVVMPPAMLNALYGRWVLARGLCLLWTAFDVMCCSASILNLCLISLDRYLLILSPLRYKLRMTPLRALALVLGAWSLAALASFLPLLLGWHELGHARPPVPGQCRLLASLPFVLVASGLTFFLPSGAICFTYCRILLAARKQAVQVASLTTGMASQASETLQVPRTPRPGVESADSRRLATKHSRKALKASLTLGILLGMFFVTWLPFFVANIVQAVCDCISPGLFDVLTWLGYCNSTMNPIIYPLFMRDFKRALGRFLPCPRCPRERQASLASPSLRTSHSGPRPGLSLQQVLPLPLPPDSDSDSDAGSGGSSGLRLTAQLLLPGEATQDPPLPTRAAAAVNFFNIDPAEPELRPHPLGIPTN
# Sequence of guinea pig Leukotriene D4 Receptor (LTD4), CYSLTR1 (gene 100135514) (Q2NNR5 whole entry, looked up): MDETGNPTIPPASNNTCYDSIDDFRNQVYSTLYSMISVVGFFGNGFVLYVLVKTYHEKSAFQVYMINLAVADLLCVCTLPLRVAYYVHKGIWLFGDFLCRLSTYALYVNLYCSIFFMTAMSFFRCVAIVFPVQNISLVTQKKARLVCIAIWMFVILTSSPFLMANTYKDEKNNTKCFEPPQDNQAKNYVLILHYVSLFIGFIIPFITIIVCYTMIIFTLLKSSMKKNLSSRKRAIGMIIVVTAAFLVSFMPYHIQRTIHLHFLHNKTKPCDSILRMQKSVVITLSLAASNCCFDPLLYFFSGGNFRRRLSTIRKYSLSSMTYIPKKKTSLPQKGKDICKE
# Sequence of human Adrenergic, Beta 1 Receptor (Adrb1), ADRB1 (gene 153) (P08588 whole entry, looked up): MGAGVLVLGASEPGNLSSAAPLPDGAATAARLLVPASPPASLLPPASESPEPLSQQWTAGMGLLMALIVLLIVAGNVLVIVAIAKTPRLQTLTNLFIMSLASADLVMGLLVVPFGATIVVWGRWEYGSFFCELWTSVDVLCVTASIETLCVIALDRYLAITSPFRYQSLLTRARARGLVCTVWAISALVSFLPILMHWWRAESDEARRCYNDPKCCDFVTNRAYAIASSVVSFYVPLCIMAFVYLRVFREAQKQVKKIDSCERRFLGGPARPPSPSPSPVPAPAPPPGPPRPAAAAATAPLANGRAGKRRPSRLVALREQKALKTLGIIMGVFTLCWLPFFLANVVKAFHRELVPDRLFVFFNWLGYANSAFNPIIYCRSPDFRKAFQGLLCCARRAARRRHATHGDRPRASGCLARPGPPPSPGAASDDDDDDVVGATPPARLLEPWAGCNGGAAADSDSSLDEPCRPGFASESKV
# Sequence of rat Monoamine Oxidase, MAO-B, Peripheral (MAOBP), Maob (gene 25750) (P19643 whole entry, looked up): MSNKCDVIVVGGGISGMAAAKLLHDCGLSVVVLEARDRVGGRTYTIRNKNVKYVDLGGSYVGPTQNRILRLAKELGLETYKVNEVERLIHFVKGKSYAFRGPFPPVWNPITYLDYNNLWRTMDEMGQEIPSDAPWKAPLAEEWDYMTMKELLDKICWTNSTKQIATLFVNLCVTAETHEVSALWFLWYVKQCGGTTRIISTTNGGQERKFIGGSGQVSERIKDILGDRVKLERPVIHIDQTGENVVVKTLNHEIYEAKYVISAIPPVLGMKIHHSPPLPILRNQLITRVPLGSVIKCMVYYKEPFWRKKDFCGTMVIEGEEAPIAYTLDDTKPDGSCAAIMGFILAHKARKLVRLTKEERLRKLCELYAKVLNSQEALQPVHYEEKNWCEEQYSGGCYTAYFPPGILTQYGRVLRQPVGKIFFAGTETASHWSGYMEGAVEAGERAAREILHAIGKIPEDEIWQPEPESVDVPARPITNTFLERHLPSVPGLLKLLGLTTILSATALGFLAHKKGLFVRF
# Sequence of human Adrenergic, Alpha 2c Receptor (Adra2C), ADRA2C (gene 152) (P18825 whole entry, looked up): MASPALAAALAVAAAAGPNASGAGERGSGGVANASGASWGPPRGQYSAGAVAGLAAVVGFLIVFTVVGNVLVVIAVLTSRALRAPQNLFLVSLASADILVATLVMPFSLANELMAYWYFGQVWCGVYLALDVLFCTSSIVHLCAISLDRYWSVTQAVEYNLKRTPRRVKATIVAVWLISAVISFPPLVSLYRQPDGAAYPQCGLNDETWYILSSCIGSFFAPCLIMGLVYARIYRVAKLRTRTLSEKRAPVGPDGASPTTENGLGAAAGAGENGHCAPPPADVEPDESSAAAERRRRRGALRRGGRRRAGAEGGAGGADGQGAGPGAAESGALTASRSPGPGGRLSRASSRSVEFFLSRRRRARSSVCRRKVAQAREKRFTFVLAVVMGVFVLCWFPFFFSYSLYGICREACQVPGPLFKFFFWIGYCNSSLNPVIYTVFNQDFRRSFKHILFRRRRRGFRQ
# Sequence of human Dopamine Receptor D2 (DRD2), DRD2 (gene 1813) (P14416 whole entry, looked up): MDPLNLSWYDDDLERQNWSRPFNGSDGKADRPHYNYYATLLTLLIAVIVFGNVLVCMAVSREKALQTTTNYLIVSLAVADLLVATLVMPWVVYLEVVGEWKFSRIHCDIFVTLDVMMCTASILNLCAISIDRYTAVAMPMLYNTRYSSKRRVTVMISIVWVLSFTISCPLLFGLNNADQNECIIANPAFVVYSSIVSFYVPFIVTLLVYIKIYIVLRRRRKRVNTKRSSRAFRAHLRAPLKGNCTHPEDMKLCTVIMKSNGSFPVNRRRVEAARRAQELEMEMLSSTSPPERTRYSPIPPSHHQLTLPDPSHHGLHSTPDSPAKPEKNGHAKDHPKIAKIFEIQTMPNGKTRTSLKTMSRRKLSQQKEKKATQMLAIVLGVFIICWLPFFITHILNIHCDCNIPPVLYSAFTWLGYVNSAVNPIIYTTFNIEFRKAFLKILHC
# Sequence of human Adrenergic, Beta 3 Receptor (Adrb3), ADRB3 (gene 155) (P13945 whole entry, looked up): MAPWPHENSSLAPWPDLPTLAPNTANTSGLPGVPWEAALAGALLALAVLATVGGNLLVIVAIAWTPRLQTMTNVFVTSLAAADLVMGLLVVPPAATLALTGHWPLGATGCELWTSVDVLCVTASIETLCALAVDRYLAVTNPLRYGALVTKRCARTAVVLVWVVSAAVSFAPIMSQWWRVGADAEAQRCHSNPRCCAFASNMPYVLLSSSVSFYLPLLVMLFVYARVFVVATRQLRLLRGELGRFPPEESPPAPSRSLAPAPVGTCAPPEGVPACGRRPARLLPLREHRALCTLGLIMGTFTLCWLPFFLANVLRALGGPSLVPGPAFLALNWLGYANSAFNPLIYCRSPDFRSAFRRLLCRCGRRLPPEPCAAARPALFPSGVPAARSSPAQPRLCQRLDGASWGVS
smiles,measurement,setting,value
O=S(=O)(O)C(F)(F)C(F)(F)C(F)(F)C(F)(F)C(F)(F)C(F)(F)C(F)(F)C(F)(F)F,AC50,[1],13.1 µM (active) [middle of 4 runs]
same,outcome,[1],inactive
same,AC50,[2],24 µM (active) [middle of 4 runs]
same,outcome,[2],inactive
same,AC50,[3],32.7 µM (active) and 42.8 µM (active)
same,AC50,[4],6.51 µM (active) and 25 µM (active) and 24 µM (active)
same,AC50,[5],6.28 µM (active) [middle of 5 runs]
same,AC50,[6],37 µM (active) and 31.2 µM (active) and 29.9 µM (active)
same,AC50,[7],49.6 µM (active)
same,outcome,[7],inactive
same,AC50,[8],25 µM (active) and 16.3 µM (active) and 24 µM (active)
same,outcome,[8],inactive
same,outcome,[9],inactive
same,AC50,[10],7.24 µM (active)
CCOCN(C(=O)CCl)c1c(C)cccc1CC,outcome,[11],inactive
same,outcome,[3],inactive
same,outcome,[7],inactive
N#Cc1c(Cl)c(Cl)c(Cl)c(C#N)c1Cl,outcome,[3],inactive
same,outcome,[7],inactive
O=C1c2ccccc2C(=O)N1SC(Cl)(Cl)Cl,outcome,[12],inactive
same,outcome,[13],inactive
same,AC50,[3],16.3 µM (active)
ClC1C(Cl)C(Cl)C(Cl)C(Cl)C1Cl (stereo not drawn),AC50,[5],15.6 µM (active)
O=C(Nc1ccccc1)Nc1cnns1,AC50,[14],5.16 µM (active)
same,AC50,[1],25 µM (active)
same,outcome,[4],inactive
same,outcome,[5],inactive
same,AC50,[15],4.96 µM (active)
[2H]C1([2H])[n+]2ccccc2-c2cccc[n+]2C1([2H])[2H],outcome,[13],inactive
COC(=O)c1ccccc1CS(=O)(=O)NC(=O)Nc1nc(OC)cc(OC)n1,AC50,[14],25 µM (active)
COP(=S)(OC)Oc1ccc([N+](=O)[O-])cc1,AC50,[1],10.5 µM (active)
same,AC50,[16],12.5 µM (active)
CC1(C)C(C=C(Cl)Cl)C1C(=O)OC(C#N)c1ccc(F)c(Oc2ccccc2)c1 (stereo not drawn),outcome,[4],inactive
COc1nn(CSP(=S)(OC)OC)c(=O)s1,AC50,[17],6.74 µM (active)
C#CCN1C(=O)COc2cc(F)c(N3C(=O)C4=C(CCCC4)C3=O)cc21,AC50,[14],6.93 µM (active)
CNC(=O)Oc1cccc(N=CN(C)C)c1,outcome,[14],inactive
same,outcome,[8],inactive
CCc1ccc(C(=O)NN(C(=O)c2cc(C)cc(C)c2)C(C)(C)C)cc1,outcome,[13],inactive
